# Experimental data reported in PubChem BioAssay (NCATS).
# Active and inactive are the calls of the source. A call without a number means that no potency is given here. The call rests on the fitted dose curve; in most records, active means well fitted activation curve with a large enough effect; inconclusive means small, poorly fitted or top-dose-only effect; inactive means flat fitted curve, though single readings scatter.
# Assay: Cellular Toxicity (caspase-3) SHSY5Y (AID 657)
# Settings: SH-SY5Y caspase-3 activation; series mostly up to 91.7 µM
# Excerpt: NIH Chemical Genomics Center [NCGC]
# NIH Molecular Libraries Screening Centers Network [MLSCN]
# National Institutes of Environmental Health Sciences [NIEHS]
# National Toxicology Program [NTP]
# We have developed a 1536-well cell-based assay for quantitative high throughput screening (qHTS) against a number of cell lines to determine in vitro caspase 3/7 activity of small molecules. This particular assay uses the SH-SY5Y cell line which is derived from human neuroblastoma.
# NCGC Assay Protocol Summary:
# The Caspase-Glo 3/7 assay (Promega) is a homogeneous method to measure caspase-3 and caspase-7 activities in cultured cells. The quantitation of caspase 3/7 activity is based on the cleavage of a peptide-aminoluciferin substrate. After caspase cleaves the substrate the free aminoluciferin is liberated and serves as the substrate of luciferase, which generates the light. The luminescent signal is proportional to the amount of caspase 3/7 activity present.
# Using the Caspase-Glo 3/7 assay, the amount of caspase 3/7 activity was measured in the SH-SY5Y cell line with complete culture medium following compound treatment for 16 hours. The assay was performed in opaque white 1536-well plates. In the screen, staurosporine and doxorubicin were used as positive controls. Library compounds were measured for their ability to cause the activation of caspase 3/7 in the cell line, as reflected by an increase in luminescence signal, in a concentration-dependent manner. Data were normalized to the controls for basal activity (DMSO only) and 100% stimulation (10 uM staurosporine). AC50 values were determined from concentration-response data modeled with the standard Hill equation.
# qHTS protocol for caspase 3/7 assay in SH-SY5Y cells
# [Step] [Parameter] [Value] [Description]
# 1. Reagent; 5 uL; 1500 SH-SY5Y cells/well
# 2. Time; 5 hr; 37 °C incubation
# 4. Controls; 23 nL; doxorubicin 7 pM to 100 uM & staurosporine 1.4 pM to 20 uM
# 5. Time; 16 hr; 37 °C incubation
# 6. Reagent; 5 uL; Caspase-Glo 3/7 reagent
# 7. Time; 1 hr; Room Temperature
# 8. Detection; Luminescence; Viewlux plate reader
# Keywords: caspase 3/7, apoptosis, SH-SY5Y cell line, luminescence, NTPHTS, NTPHTS_NCGC, NIEHS, EPA, DSSTox, MLSMR, MLSCN, NIH Roadmap, qHTS, NCGC
# Potency means the concentration at half of the fitted maximal effect.
row,SMILES,Potency
1,OCc1c[nH]c2ccccc12,inactive
2,Oc1ccccc1,inactive
3,C1=CC2C3C=CC(C3)C2C1 (stereo not given),inactive
4,O=C(Oc1ccccc1)c1ccccc1O,inactive
5,CCCC(=O)c1cc(O)c(O)cc1O,inactive
6,CCCCCCCCCCCCCCCC[n+]1ccccc1,inactive
7,O=C(c1ccccc1)c1ccccc1,inactive
8,COc1cc(C=O)ccc1O,inactive
9,Brc1ccccc1-c1ccccc1,inactive
10,CC(C)(c1ccc(O)cc1)c1ccc(O)cc1,inactive
11,Cc1ccc(O)cc1,inactive
12,CC(C)C(C)(C)C(C)(C)C(C)(C)S,inactive
13,Nc1cccc2c(N)cccc12,inactive
14,CC(C)(C)c1ccc(O)c(O)c1,inactive
15,c1ccc2occc2c1,inactive
16,Cc1cc(C(C)(C)C)c(O)c(C(C)(C)C)c1,inactive
17,CCCCC(CC)COC(=O)c1ccccc1C(=O)O (stereo not given),inactive
18,O=C(NO)c1ccccc1,inactive
19,CC(=O)OC/C=C(C)/C=C/C=C(C)/C=C/C1=C(C)CCCC1(C)C,inactive
20,Nc1c2ccccc2nc2ccccc12,39.8 µM (active)
